Reference: PubChem BioAssay (NCI)
Compounds without any hit were thinned out: in the full panel of roughly 83,000, 20% have a hit.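 How to read the values: 0–100, growth inhibition (40 = 60% inhibited); 0, no net growth; -100 to 0, cell death (-40 = 40% of starting cells died; -100 = all dead).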 Calls of active or inactive are those of the source. The calls were made as follows: active = growth percent below 10; inactive = the rest.

Experiments:
Assay in all cases: NCI-60 one-dose screen, 48 h (100 = growth as untreated, 0 = no growth, -100 = all killed)
Details in all cases: 10 µM
[1] = system: NCI-H23 lung
[2] = system: NCI-H226 lung
[3] = system: NCI-H322M lung
[4] = system: HOP-62 NSCLC
[5] = system: NCI-H460 lung
[6] = system: HOP-92 NSCLC
[7] = system: NCI-H522 lung
[8] = system: A549/ATCC NSCLC
[9] = system: 786-0 renal
[10] = system: COLO 205 colon

Measured: growth

N=C(N)c1ccc(-c2ccc(-c3ccccc3)s2)cc1F
active: [1] -65.9% | [2] -62.7% | [3] -88.5% | [4] -83% | [5] -79.5% | [6] -83.7% | [7] -75.2% | [8] -74.2% | [9] -85% | [10] -78.1%

COc1ccc(-c2nsc3c2NC(=O)CC3c2cccc(Cl)c2)cc1 (stereo not given)
inactive: [1] 46.9% | [2] 75% | [3] 36% | [4] 27.8% | [5] 13.3% | [8] 30.2% | [9] 46.4%
active: [6] -2.09% | [7] -6.59% | [10] -40.6%

Cc1ccc2oc(=O)cc(/C(=C3/C=CC=N3)c3ccc[nH]3)c2c1
active: [1] 9.51% | [2] -7.14% | [4] -11.3% | [5] -2.31% | [6] 7.28% | [7] -33.2% | [8] -21% | [9] 3.15% | [10] -53.6%
inactive: [3] 25.4%

CCC(CCNc1cc(OC)cc2cccnc12)CN1C(=O)c2ccccc2C1=O (stereo not given)
inactive: [1] 91.3% | [2] 98.9% | [3] 112% | [4] 102% | [5] 138% | [6] 93% | [7] 87.5% | [8] 105% | [9] 104% | [10] 113%

C[n+]1c(/C=C/c2c[nH]c3ccccc23)ccc2ccccc21
inactive: [1] 71.5% | [2] 62.3% | [3] 69.8% | [4] 75.4% | [5] 34.5% | [6] 37.9% | [7] 53.4% | [8] 46.6% | [9] 82.9% | [10] 45.8%

COc1ccc(S(=O)(=O)Nc2ccc(OCc3nnc(-c4ccc(Cl)cc4)o3)c(F)c2)cc1
inactive: [1] 43.4% | [2] 59.8% | [3] 80.2% | [4] 74.4% | [5] 59.4% | [6] 60.6% | [7] 43.4% | [8] 47.4% | [9] 67.8% | [10] 89.2%

Nc1ncncc1-c1ccc(F)cc1
inactive: [1] 108% | [2] 108% | [3] 108% | [4] 105% | [5] 110% | [6] 95.9% | [7] 119% | [8] 106% | [9] 104% | [10] 114%

O=C(c1ccc(Cl)cc1)c1no[n+]([O-])c1C(=O)c1ccc(Cl)cc1
inactive: [1] 98.4% | [2] 102% | [3] 107% | [4] 104% | [5] 108% | [6] 88.4% | [8] 104% | [10] 107%
active: [7] -77.8% | [9] -34.5%

FC(F)(F)c1ccc(-c2ncc(-c3ccc(C(F)(F)F)cc3)c(NCc3cc(C(F)(F)F)cc(C(F)(F)F)c3)n2)cc1
inactive: [1] 39.3% | [2] 46.7% | [3] 90.9% | [4] 62.6% | [5] 38.5% | [7] 43.3% | [8] 65.7% | [9] 53.9% | [10] 74.9%
active: [6] -6.55%

CCOC(=O)c1c(O)c2cc(-c3ccccc3)nc(OCC)c2c(=O)n1C
inactive: [1] 85.8% | [2] 79% | [3] 122% | [4] 93.2% | [5] 110% | [6] 51.7% | [7] 98.9% | [8] 99.4% | [9] 94% | [10] 117%

COc1ccccc1CNCCCN1C(=O)c2ccc3c4c(ccc(c24)C1=O)C(=O)N(CCCNCCNCCCN)C3=O
active: [1] 6.85% | [5] 6.29% | [7] -0.0156% | [8] 6.04% | [10] -59.4%
inactive: [2] 39.9% | [3] 27.9% | [4] 40.4% | [6] 66.3% | [9] 45.4%

O=C(N/N=C\c1cc(Cl)ccc1O)c1ccncc1
inactive: [1] 46% | [2] 31.6% | [3] 59.5% | [4] 55.7% | [5] 25.3% | [6] 47.5% | [7] 11.7% | [8] 79.8% | [9] 19.1% | [10] 23.7%

CCCCCCOc1ccc(/C=C/C(=O)c2ccc(B(O)O)cc2)cc1
inactive: [1] 76.2% | [2] 75.6% | [3] 85.9% | [4] 89.8% | [5] 91.7% | [7] 66.1% | [8] 75.7% | [9] 73% | [10] 103%
active: [6] 5.7%

NC(=O)c1ccc(Br)o1
inactive: [1] 95.1% | [2] 104% | [3] 104% | [4] 91.7% | [5] 109% | [6] 114% | [7] 88.3% | [8] 109% | [9] 96.8% | [10] 103%

O=C(Nc1ccc(CN2CCOCC2)cc1)c1ccc(-c2cc(Cl)ccc2Cl)o1
active: [5] 5.58% | [10] -82.1%
inactive: [1] 82.7% | [2] 72.5% | [3] 51.4% | [4] 71.4% | [6] 19.2% | [7] 66.7% | [8] 57.3% | [9] 63%

Cc1ccc(NC(=O)/C=N/O)cc1C
inactive: [1] 94.6% | [2] 53.2% | [3] 102% | [4] 92.7% | [5] 103% | [6] 82.3% | [7] 93% | [8] 94% | [9] 101% | [10] 105%

CC1=CSC2=NC(c3ccc(Cl)c(Cl)c3)=CC(c3ccc(Cl)cc3)N12 (stereo not given)
inactive: [1] 32.3% | [2] 38.1% | [4] 30.9% | [5] 53.7% | [8] 51.1% | [9] 22.3% | [10] 104%
active: [3] -4.79% | [6] -42.1% | [7] -20.7%

Clc1cc(Cl)c(Cl)c(-c2nc(-c3cccnc3)cs2)c1
active: [7] -51%
inactive: [1] 94.8% | [2] 90.9% | [3] 99.2% | [4] 114% | [5] 92.2% | [6] 79.7% | [8] 78.9% | [9] 99.1% | [10] 57.1%

C/C(=N\NC(=O)c1sc(=S)n(C)c1N)c1cc2ccccc2o1
inactive: [1] 71.6% | [2] 73.9% | [3] 45.4% | [4] 69.4% | [5] 37.2% | [6] 58.8% | [7] 36.2% | [8] 45.4% | [9] 57.3% | [10] 107%

Cc1ccc(-n2c(-c3cc4c([nH]c5ccccc54)c(-c4cccc(O)c4)n3)n[nH]c2=S)cc1
inactive: [1] 22.9% | [6] 34.3% | [9] 10.8% | [10] 17.8%
active: [2] -27.1% | [3] -2.32% | [4] -24% | [5] 4.05% | [7] -39.9% | [8] 2.93%

COc1cccc(-c2nnc(COc3ccc(-c4nc5ccc(C)cc5[nH]4)cc3OC)o2)c1
inactive: [1] 88% | [2] 84.6% | [3] 98% | [4] 101% | [5] 36.7% | [6] 74% | [7] 91.2% | [8] 61.8% | [9] 81.5% | [10] 72.6%

O=C1CC(c2cccc(-c3cccnc3)c2)=Nc2ccc(Br)cc2N1
active: [9] 1.54%
inactive: [1] 44.4% | [2] 27.8% | [3] 67.2% | [4] 19.7% | [5] 24.3% | [6] 23.5% | [7] 22.5% | [8] 38.1% | [10] 61.1%

Cc1cc(=O)oc2cc(OCc3cn(CC(O)CO)nn3)ccc12 (stereo not given)
inactive: [1] 94.1% | [2] 104% | [3] 109% | [4] 103% | [5] 111% | [6] 111% | [7] 107% | [8] 105% | [9] 111% | [10] 108%

O=C(COc1ccc(Cl)cc1Cl)Oc1coc(CSc2nc3ccccc3s2)cc1=O
inactive: [1] 94.5% | [2] 93.8% | [3] 114% | [4] 107% | [5] 101% | [6] 110% | [7] 74.8% | [8] 27.8% | [9] 113% | [10] 114%

C#CCNCCCN1C(=O)c2ccc3c4c(ccc(c24)C1=O)C(=O)N(CCCNCC#C)C3=O
active: [1] -45% | [2] -48.6% | [3] -94.4% | [4] -67.8% | [5] -78.5% | [6] -26.3% | [7] -78.4% | [8] -72.3% | [9] -56.9% | [10] -86.7%

COc1cc(C2CC(=O)Nc3c2c(C)nn3-c2nc3ccccc3[nH]2)cc(OC)c1O (stereo not given)
inactive: [1] 36.8% | [2] 66% | [3] 80.4% | [4] 88.6% | [5] 36.2% | [6] 32% | [7] 64.8% | [8] 40.1% | [9] 53.1% | [10] 106%

CC(=O)O[C@H]1CC[C@@]2(C)[C@@H](CC[C@@H]3[C@@H]2CC[C@]2(C)C=C(C=O)C[C@@H]32)C1
inactive: [1] 73.6% | [2] 119% | [3] 90.9% | [4] 33.3% | [5] 103% | [6] 76.2% | [7] 93.1% | [8] 95.3% | [9] 102% | [10] 95.4%

CC(=O)Nc1nc(C)c(C(=O)NNC=O)s1
inactive: [1] 97.4% | [2] 92.7% | [3] 155% | [4] 111% | [5] 105% | [6] 67.2% | [7] 99.5% | [8] 107% | [9] 118% | [10] 128%
